Experimental findings from PubChem BioAssay AID1259336 (Sattelle Laboratory, UCL Respiratory, Division of Medicine, …, 2017) are described below.

This experiment in a line: C. elegans growth inhibition, whole organism, log2 fold change (AID 1259336).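 Further: growth scored by imaging after five days at 20 °C.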 The following applies: anthelmintic screen, stronger effect = lower value.

Values without a mark were called inactive. Calls of active or inactive are those of the source. No stated cut-off is given here; in the data, active means log2 fold change growth below about -1.8; inactive means the rest.

With `Cc1ccc2nc(Cl)c(CNCc3cccs3)cc2c1`, the log2 fold change growth is -0.121.
In the case of `O=C(NCCN1CCCC1)c1cc(NCCN2CCOCC2)nc2ccc(Cl)cc12`, the log2 fold change growth is 0.29.
As to `COc1ccc(-c2cncc3ccc(C(=O)NCCCn4ccnc4)nc23)cc1`, the log2 fold change growth is 0.283.
For `COc1ccccc1OCCCCn1c(C2CC2)nc2ccccc21`, the log2 fold change growth was 0.559.
To `Clc1ccc(-n2cc(COc3ccnc4ccccc34)nn2)cc1` belongs -5.7 (active).
The same measure for `COc1ccc(-c2cnc3cnc(-c4cccc(OC(C)C)c4)cn23)cc1`: -0.137.
With `CC(=O)N1CCN(c2ccc(Oc3ccc(Cl)cc3O)cc2)CC1`, the log2 fold change growth was 0.423.
Take `CCOC(=O)c1noc(N)c1-c1ccccc1`: the log2 fold change growth is 0.292.
As to `Cc1ccc2nc(C)c(-c3ccn(Cc4ccccc4)n3)n2c1`, the log2 fold change growth is 0.192.
To `O=C(COc1cccc(F)c1)Nc1nc(-c2ccccn2)cs1` belongs -0.223.
On to `CC(=O)NC[C@H]1CN(c2ccc(N3CCSCC3)c(F)c2)C(=O)O1`, for which the log2 fold change growth is 0.00512.
Consider `CNC(=O)c1nn(C)c2c1C(C)(C)Cc1cnc(Nc3ccc(N4CCN(C)CC4)cc3)nc1-2`, for which the log2 fold change growth is 0.103.
The same measure for `Cc1ccc(NC(=O)c2nc[nH]c2C(=O)Nc2nc3ccccc3[nH]2)c(C)c1`: -0.815; for `NCCC[C@@](N)(C(=O)O)C(F)F`: 0.109.
Turning to `COc1ccccc1[C@H](C)NCC(=O)Nc1cc(C(F)(F)F)ccc1Cl`, the log2 fold change growth was 0.142.
Consider `COc1cccc(-n2nnnc2S(=O)(=O)Cc2ccccc2)c1`, for which the log2 fold change growth is 0.034.
